Screens from PubChem.
B2AR arrestin: qHTS assay of beta-arrestin-biased ligands of beta2-adrenergic receptor; beta-arrestin recruitment to beta2AR, cell-based reporter; AID 492947, 2010; 330,000 tested, 0.02% active; Potency, µM (doses to about 46.1 µM), inactives show top-dose activation, most hits filed as activators;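 also: potency is read from the fitted curve at half-maximal effect; 0% = DMSO controls and full agonism = EC100 isoproterenol or metaproterenol; nearly all actives have a fitted effect of over 65% in size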
ELG1 DNA repair: qHTS screen for small molecules that inhibit ELG1-dependent DNA repair in human embryonic kidney (HEK293T) cells expressing luciferase-tagged ELG1; 330,000 tested, 2.3% active; HEK293T ELG1-luciferase reporter, luminescence, 16 h; DNA damage induced by 5-fluorouridine; Potency, µM (highest dose often 46.1 µM), for the others: at the highest dose activity change, negative = inhibition, usual class: inhibitors; also: potency is read from the fitted curve at half-maximal effect; nearly all actives have a fitted effect of over 55% in size
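DMSO vehicle served as the neutral condition. Each well held 2,000 cells given 5-fluorouridine plus compound; after 16 hr at 37 °C/5% CO2, ONE-Glo was added and luciferase measured 30 min later.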
VP16 counter: VP16 counterscreen qHTS for inhibitors of ROR gamma transcriptional activity | Drosophila S2 Gal4-VP16 UAS-luciferase, luminescence, 20 h | Potency, µM (doses to about 53.6 µM), for the others: at the top dose activity, negative = inhibition, hits mostly inhibitors | 310,000 tested, 3.5% active;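 also: Gal4-VP16 expression switched on by copper sulfate through the metallothionein promoter; potency is read from the fitted curve at half-maximal effect; nearly all actives have a fitted effect of over 50% in size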
TSHR antag: Antagonists of the Thyroid Stimulating Hormone Receptor: HTS campaign; activity change, negative = inhibition, % at 11.5 µM; 330,000 tested, 0.2% active; TSHR-expressing cells, TSH-stimulated cAMP HTRF, 2 h; hits give low values; Thyrotropin receptor (Homo sapiens), P16473;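 active = activity change below a set negative limit, meaning inhibition stronger than a set level, cut at about -70% in these data; inconclusive = activity change between two set negative limits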
Target sequence (P16473 whole entry, looked up): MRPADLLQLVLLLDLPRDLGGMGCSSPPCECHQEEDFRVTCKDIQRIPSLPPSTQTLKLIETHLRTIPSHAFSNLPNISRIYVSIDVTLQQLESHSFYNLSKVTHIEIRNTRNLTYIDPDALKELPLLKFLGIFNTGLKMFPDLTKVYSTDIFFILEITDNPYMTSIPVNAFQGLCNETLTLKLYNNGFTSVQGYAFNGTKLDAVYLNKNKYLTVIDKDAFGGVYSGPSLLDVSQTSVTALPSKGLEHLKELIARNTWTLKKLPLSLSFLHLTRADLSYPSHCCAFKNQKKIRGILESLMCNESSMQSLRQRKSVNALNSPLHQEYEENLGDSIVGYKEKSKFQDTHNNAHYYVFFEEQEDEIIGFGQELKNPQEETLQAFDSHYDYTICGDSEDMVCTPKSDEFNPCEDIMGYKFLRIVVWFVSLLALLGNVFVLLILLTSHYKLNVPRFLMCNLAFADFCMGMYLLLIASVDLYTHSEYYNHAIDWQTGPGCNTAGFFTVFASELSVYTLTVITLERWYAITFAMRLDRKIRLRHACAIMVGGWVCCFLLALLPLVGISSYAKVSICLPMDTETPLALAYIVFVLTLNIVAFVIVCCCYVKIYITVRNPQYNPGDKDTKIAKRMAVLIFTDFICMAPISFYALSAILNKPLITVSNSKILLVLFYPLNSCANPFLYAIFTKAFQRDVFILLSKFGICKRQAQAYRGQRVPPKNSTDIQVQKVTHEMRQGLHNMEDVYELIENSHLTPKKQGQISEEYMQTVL
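Cell-based HTRF cAMP assay; TSHR cells + compound, TSH EC80 (4nM final), 2 h, 37 deg C. Lysis with anti-cAMP cryptate and cAMP-d2, 30 min RT, read 665/620 nm.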
RORgamma inh: qHTS for inhibitors of ROR gamma transcriptional activity. Potency, µM (series often up to 53.6 µM), for the others: top-dose activity change, negative = inhibition, usual class: inhibitors. 310,000 tested, 5.4% active. Drosophila S2 Gal4-RORgamma UAS-luciferase reporter, 20 h; also: potency is read from the fitted curve at half-maximal effect; nearly all actives have a fitted effect of over 60% in size
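Drosophila S2 cells stably expressing Gal4-DBD/mouse RORγ fusion under metallothionein promoter plus UAS-luciferase; compound 1 h, then 700 uM CuSO4 induction for 20 h at ambient temperature; inhibition read as reduced luminescence.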
Active calls of the source: *; ? = inconclusive; · = not tested or not shown; [ ] = dose if it differs, or a comment. Hits are enriched below; roughly 7.5% of the tested compounds scored in any of these assays. Unless noted, calls follow the shape of the dose curve; as a rule, active = well fitted curve in the direction sought with a large enough effect; inconclusive = small, poorly fitted or top-dose-only effect, or another doubt; inactive = no such curve, though single readings can be large; an effect the other way counts as inactive or inconclusive. Unless noted, % is scaled to controls: 0 for no effect and ±100 for the full control effect.

SMILES	B2AR arrestin	ELG1 DNA repair	VP16 counter	TSHR antag	RORgamma inh
CCc1c(C)nc2nc(SCc3ccccc3)[nH]n2c1=O	-1%	2%	?	-2	?
N#Cc1ccccc1OCC(=O)NCc1ccccc1CN1CCCC1	0%	?	·	-19	·
CCCCC(C)(C)[C@H](O)/C=C/[C@H]1[C@H](O)CC(=O)[C@@H]1C/C=C\CCCC(=O)O	·	·	-3%	·	2%
NCC(=O)N[C@@H](CCCN=C(N)N)C(=O)NCC(=O)N[C@@H](CCC(=O)O)C(=O)N[C@@H](CO)C(=O)O	·	·	-9%	·	-3%
O=C(NC1=NCCS1)c1cc2ccccc2o1	0%	?	8.9µM*	7	7.1µM*
CCOc1ccc(C(=O)Nc2nnc(SCC(=O)NCC3CCCO3)s2)cc1 (stereo unspecified)	1%	?	3.5µM*	6	?
COc1ccccc1/C=C/C=N/NC(=O)CN1CCN(S(=O)(=O)c2ccc(C)cc2)CC1	0%	1%	?	-16	16µM*
CN(NS(=O)(=O)c1ccc(Br)cc1)c1nc(C(F)(F)F)nc2ccccc12	0%	21µM*	?	-41	?
Cc1cc(C)nc(N(C#N)Cc2cccc(Cl)c2)n1	0%	8%	-24%	-3	7%
S=C(Nc1ccccc1)N1CCN(C/C=C/c2ccccc2)CC1	0%	?	?	-3	11µM*
CN1CCN(S(=O)(=O)c2ccc(Br)c3ccccc23)CC1	-1%	-1%	1%	-7	4%
CC(CNC(=O)c1ccc(C#N)cc1)NC(=O)c1ccc(C#N)cc1 (stereo unspecified)	0%	-17%	-1%	10	11%
Cn1c(C(=O)NCCCN2CCN(c3ccccc3F)CC2)cc2c(=O)[nH]c3ccccc3c21	0%	-10%	-21%	-2	15%
COc1ccc2nc(-c3cccc(N)c3)[nH]c2c1	7%	?	13µM*	-26	?
CC1CC(C)CN(S(=O)(=O)c2ccc(C(=O)Nc3sccc3C(N)=O)cc2)C1 (stereo unspecified)	0%	?	?	9	-14%
CCCCn1c(SCC(=O)c2ccc3c(c2)NC(=O)CO3)nc2cc(S(N)(=O)=O)ccc21	0%	16µM*	-1%	9	-3%
COc1ccc2ccc3c(c2c1)N=CC1(O3)N(C)c2ccccc2C1(C)C (stereo unspecified)	4%	11%	11%	-19	?
S=c1[nH]nc(C2CC2)n1Cc1ccco1	1%	1%	4%	-1	-16%
O=C(NN(c1ccccc1)c1ccccc1)c1ccc([N+](=O)[O-])o1	0%	-21%	7%	11	?
CN1CCN(c2ccnc(-c3ccc(N(C)C)cc3)n2)CC1	·	·	-9%	·	3%
O=C(NCCc1ccccc1)c1ccccc1Cl	-1%	?	7.9µM*	16	8.9µM*
CCCC(CCC(=O)Nc1cccc([N+](=O)[O-])c1)C(=O)O (stereo unspecified)	0%	-4%	0%	-1	6%
CCOc1ccc(OCC)c(NC(=O)CSc2nc3ccccc3c(=O)n2C)c1	-1%	?	20µM*	-24	-15%
CCn1c(NC(=S)Nc2ccccc2)nc2ccccc21	-1%	?	2.8µM*	3	4.5µM*
Cc1ccccc1OCc1nnc(SCCN2CCCC2)n1-c1ccccc1	0%	10%	?	-3	11µM*
SMILES	B2AR arrestin	ELG1 DNA repair	VP16 counter	TSHR antag	RORgamma inh
Cc1ccc(S(=O)(=O)N(C)c2ccc(C(=O)N3CCN(Cc4ccc5c(c4)OCO5)CC3)cc2)cc1	0%	6.5µM*	?	-20	-22%
CCC(=O)Nc1cccc(-c2nc3ncccc3o2)c1C	-1%	3%	2%	41	-16%
CCOc1ccc(C(=O)NC(=S)Nc2ccc(N3CCCCC3)cc2)cc1[N+](=O)[O-]	0%	-4%	4µM*	-12	3.2µM*
CC1(C)Cc2nc3sc4c(NCCO)ncnc4c3cc2CS1	0%	-1%	?	-3	4µM*
Cc1ccc(O)c(-c2cc(-c3cccc(F)c3)n[nH]2)c1	1%	?	?	0	?
COc1ccccc1N1CCN(Cc2ccc(Br)o2)CC1	0%	-1%	20µM*	9	12%
COc1cc2c(cc1OC)C1CCC3=C([C@H](C)OC3=O)N1CC2 (stereo partly specified)	·	·	1%	·	-29%
CC(c1ccccc1)N1C(=O)/C(=C/c2ccncc2)SC1=S (stereo unspecified)	0%	?	16µM*	-17	?
O=C(NC(=S)N1CCc2ccccc21)c1ccc(Br)o1	0%	0%	0.32µM*	-15	0.25µM*
Cc1cccc(NC(=S)N/N=C(\c2ccccc2)C(C)C)c1	0%	15%	?	-11	4.5µM*
CC1CCN(CC(=O)Nc2sc3c(c2C#N)CCC3)CC1	0%	18%	0%	-1	14%
Cc1ccc(-c2cc(C(F)F)n3ncc(C(=O)N4CCN(c5ccccn5)CC4)c3n2)cc1	0%	3.7µM*	-28%	-2	45%
COc1cc2c(cc1NC(=O)COC(=O)[C@@H](NC(=O)c1ccccc1F)C(C)C)oc1ccccc12	-1%	-24%	11µM*	-2	10µM*
Cc1cc(N/N=C/c2ccc(O)cc2)c2cccc(C)c2n1	-2%	?	18µM*	0	?
CCCCCCCC(=O)N/N=C(\C)c1ccc(O)cc1O	0%	?	11µM*	27	7.1µM*
N#C/C(=C\c1coc2ccccc2c1=O)C(N)=S	0%	-5%	?	-13	13µM*
c1ccc(-c2[nH]ncc2-c2ccnc3ccccc23)nc1	·	·	3.2µM*	·	2µM*
CCCc1nnc(SCC(=O)O)n1/N=C/c1ccc2c(c1)OCO2	?	?	-6%	12	2%
O=C(c1cc(C(=O)N2CCOCC2)c2nc3ccccc3n2c1)c1cc(Cl)cc(Cl)c1O	0%	4%	0%	-18	15%
S=C(Nc1ccc(Cl)c(Cl)c1)NC1CCN(Cc2ccccc2)CC1	-1%	?	35µM*	-9	?
C=C1CC[C@H](O)C/C1=C/C=C1\CCC[C@]2(C)[C@@H]([C@H](C)CC[C@@H](O)C(C)(C)O)CC[C@@H]12	·	·	?	·	-31%
CCc1cc(CNC(=O)CC2C(=O)NCCN2Cc2ccc(-c3ccccc3)cc2)on1 (stereo unspecified)	0%	-2%	-5%	-113*	7%
COc1ccc(NC(=S)NC(=O)Cc2ccccc2)c(OC)c1	0%	?	11µM*	5	14µM*
